# The whole screen tested about 330,000 compounds, of which about 40 (0.01%) were called active. The sample holds actives, similar compounds and a random draw of the others, so the mix is not that of the screen. A number with no mark means an inactive call. The call rests on the fitted dose curve; in most records, active means well fitted inhibition curve with a large enough effect; inconclusive means small, poorly fitted or top-dose-only effect, or effect the other way; inactive means flat fitted curve, though single readings scatter.
# Target: Ubiquitin carboxyl-terminal hydrolase 2 (Homo sapiens) (UniProt O75604)
# Test: qHTS Assay for Inhibitors of Ubiquitin-specific Protease USP2a Using CHOP2 as the Reporter
# Settings: USP2 core, Ub-CHOP2 coupled fluorogenic reporter, 485/531; series mostly up to 38.3 µM; activity change, negative = inhibition: at the top concentration
# Description: NIH Molecular Libraries Screening Centers Network [MLSCN] NIH Chemical Genomics Center [NCGC] MLSCN Grant: XO1-MH079852-01 PI Name: Nicholson, Ben. Progenra Inc, Malvern, PA NCGC Assay Overview: Homeostasis of cellular proteins is maintained through a combination of synthesis and degradation. The pathway that accounts for the majority of protein degradation is the ubiquitin-proteasomal pathway. Ubiquitin (Ub) is highly conserved in all cells and the generation of a multi-Ub chain typically targets proteins for degradation by the proteasome. However, ubiquitination is highly reversible and dynamic. Deubiquitination, the reverse process, is catalyzed through the action of enzymes referred to as isopeptidases or deubiquitinating enzymes (DUBs). This group of enzymes is collectively responsible for maintaining adequate pools of free ubiquitin and regulating the ubiquitination status of cellular proteins. The class of DUBs referred to as the ubiquitin-specific proteases (USP) family functions endoproteolytically to cleave Ub chains from a wide range of protein substrates. USP2a deubiquitinates fatty acid synthase (FASN) which has recently been identified as an emerging oncology target. To identify inhibitors of USP2a a cell-free assay was employed. […] The reporter enzyme chosen is an enterokinase called CHOP2, which is activated when the Ub is cleaved by USP2. The free and now activated reporter can subsequently act on its reporter substrate. Thus, this coupled assay gives a fluorescent read-out at excitation/emission wavelengths of 485/531. The assay was developed by Progenra, Inc. and has been licensed for sale by LifeSensors, Inc. as Ub-CHOP2-Reporter-Kit (#PR1101).
# NCGC Assay Protocol Summary: The assay buffer, prepared fresh at the day of the assay, contains 20mM Tris-HCl pH 8.0, 2mM CaCl2, 2mM beta-Mercaptoethanol, 0.05% CHAPS. 3ul of 20nM (10nM final) USP2 core, which is stored on ice, is dispensed into a medium-binding black solid Kalypsys 1,536 well plate using the Kalypsys dispenser. The assay plate is then pinned with 23nL compound with the Kalypsys pintool in columns 5-48. The controls are pinned as follows: column 1 two-fold dilutions of 2M NEM in duplicate; column 2 2M NEM (final concentration 38.2mM); column 3&4 DMSO. The assay plate is incubated at RT for 30min. Subsequently, 1.5uL of 100nM (25nM final) Ub-CHOP2 and 1.5uL of 100nM (25nM final) Reporter Substrate (both stored on ice and protected from light) were dispensed into the plate using the Kalypsys dispenser. Plates were read after 60min RT incubation on a ViewLux (Perkin Elmer) plate reader using the following wavelengths Ex 485nm /Em 531nm. Data were normalized to the to AC100 inhibition (NEM). Concentration-response curves were fitted to the normalized data and the concentration-response curves were then classified based on curve quality (r2), response magnitude and degree of measured activity. The time zero reading was used to flag fluorescence artifacts. Keywords: ubiquitination, deubiquitination, proteases, profluorescent, MLSMR, MLPCN, NIH Roadmap, qHTS, NCGC
# Potency means the concentration at half of the fitted maximal effect.
# Sequence of Ubiquitin carboxyl-terminal hydrolase 2 (Homo sapiens) (O75604 whole entry, looked up): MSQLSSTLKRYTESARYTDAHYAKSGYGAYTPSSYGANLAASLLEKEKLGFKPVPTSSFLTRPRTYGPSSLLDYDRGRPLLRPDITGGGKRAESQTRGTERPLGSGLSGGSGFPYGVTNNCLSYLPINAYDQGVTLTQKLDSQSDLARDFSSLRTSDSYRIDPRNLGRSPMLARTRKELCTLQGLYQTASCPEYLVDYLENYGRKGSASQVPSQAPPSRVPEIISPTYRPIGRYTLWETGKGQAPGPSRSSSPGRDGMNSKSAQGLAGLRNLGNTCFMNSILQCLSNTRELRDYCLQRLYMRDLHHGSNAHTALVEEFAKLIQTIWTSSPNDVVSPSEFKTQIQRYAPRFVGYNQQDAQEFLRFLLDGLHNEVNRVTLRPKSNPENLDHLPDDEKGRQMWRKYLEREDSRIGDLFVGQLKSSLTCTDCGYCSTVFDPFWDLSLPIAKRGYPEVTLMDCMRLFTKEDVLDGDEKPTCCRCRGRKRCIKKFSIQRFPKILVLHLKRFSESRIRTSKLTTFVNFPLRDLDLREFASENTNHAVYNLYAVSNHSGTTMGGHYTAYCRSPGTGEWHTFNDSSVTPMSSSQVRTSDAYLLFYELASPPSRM
SMILES,"activity change, negative = inhibition",Potency
CCCCN(CCCC)CCCNC(=O)CN1C(=O)COc2ccc(S(=O)(=O)N3CCC(C)CC3)cc21,1.56%,–
COC(=O)c1cccc([N+](=O)[O-])c1CS(=O)(=O)c1ccc(C)cc1,3.14%,–
COc1ccc(-c2[nH]ncc2CN(Cc2nccn2C)C(C)C)cc1F,-2.1%,–
CCOC(=O)c1sc(NC(=O)CSc2nc3c(c(=O)n2-c2ccccc2)SCC3)c(C(=O)OCC)c1C,-0.841%,–
CCCN(CC(=O)NC(=O)NC1CCCCC1)CC(=O)Nc1cc(Cl)ccc1Cl,-8.68%,–
O=C(c1cccs1)n1nc(NCc2ccccc2)nc1NCc1ccccc1,-0.569%,–
CCCCNC(=O)C(C)N(CCN(C)C)C(=O)CCCCCN1C(=O)NC(c2ccc(Cl)cc2)C(C(=O)OCc2ccccc2)=C1C (configuration not stated),-1.09%,–
CC(=O)N[C@@H](C)C(=O)N1CCC(n2nccc2NC(=O)CCCc2ccccc2)CC1,0.0805%,–
CC(C)(C)NC(=O)CSC(=Nc1ccccc1F)NC#N,0.691%,–
CC(C)(C)C(=O)NC1CC2CCCC(C1)N2C(=O)Nc1ccccc1F (configuration not stated),-1.32%,–
COC(=O)c1ccc(OC(=O)c2nn(C)cc2Cl)c(OC)c1,-0.26%,–
CC(C)(C)n1ncc2c(=O)n(Cc3ccc(Cl)cc3)cnc21,-1.06%,–
Cc1ccc(S(=O)(=O)Nc2nc(N)n(-c3ccccc3)n2)cc1,0.765%,–
COc1cccc(CNS(=O)(=O)c2csc(C(N)=O)c2)c1,3.56%,–
Cc1ccc(-n2c(SCC(=O)N3CCC(C(=O)O)CC3)nc3ccccc3c2=O)cc1C,-1.95%,–
CO[C@H]1[C@@H]2C=CO[C@@H](O[C@H]3O[C@@H](CO)[C@H](O)[C@@H](O)[C@@H]3O)[C@@H]2[C@@]2(CO)O[C@@H]12,2.02%,–
COc1ccccc1CNC(=O)CCCNS(=O)(=O)c1cccc2nsnc12,1.54%,–
CCCOc1ccc(C(=O)C(CCC(CNCC)C(=O)c2ccc(OCCC)cc2)CNCC)cc1 (configuration not stated),3.9%,–
CC1COC2C(O1)N(S(C)(=O)=O)CCN2S(C)(=O)=O (configuration not stated),-1.04%,–
CCC(C)[C@@H](C(=O)N1CCNCC1)n1cc(CCCCN)nn1 (some centres not stated),1.67%,–
Cc1ccc(NC(=O)CC2C(=O)N(Cc3ccccc3)C(=S)N2NC(=O)c2cccc(F)c2)c(C)c1 (configuration not stated),2.98%,–
CSc1nc(-c2ccco2)nn1C(=O)c1ccccc1Cl,-0.762%,–
CCNC(=S)N(CCN(CC)CC)Cc1cc2cc3c(cc2[nH]c1=O)OCO3,0.667%,–
CCN(CC)CCN1C(=O)C(=O)/C(=C(/O)c2cnn(-c3ccccc3)c2C)C1c1cccs1 (configuration not stated),-0.143%,–
COc1ccc2c3c(c(=O)oc2c1)C1O[C@](CCCCN2C(=O)c4ccccc4C2=O)(Cc2c1ccc1ccccc21)O3,0.0315% [at 7.66 µM],–

SMILES,"activity change, negative = inhibition",Potency
O=C1OC2(CCCCC2)CC2=C1C1O[C@](c3ccsc3)(Cc3ccccc31)O2,-1.62% [at 7.66 µM],–
COc1ccc(Br)cc1CN(C)CC(=O)Nc1cc(Cl)cc(Cl)c1,0.499%,–
O=c1c2ccccc2[nH]c(=S)n1CCN1CCC(=C(c2ccc(F)cc2)c2ccc(F)cc2)CC1,-1.11%,–
c1ccc2c(c1)C(=NC1CCCCC1)NC2=NC1CCCCC1,3.21%,–
Cc1ccc(O)c(/C=N/NC(=O)COc2ccc3c(C)cc(=O)oc3c2)c1,0.0027%,–
Cc1c(C=O)c2ccccn2c1C(=O)c1ccncc1,-1.58%,–
COC(=O)c1ccccc1Oc1c(F)c(F)nc(N2CCOCC2)c1F,1.09%,–
Cc1cc(N2CCN(c3ccc(F)cc3)CC2)n2ncnc2n1,9.32%,–
CC(C)CN(C(=O)CSc1nncn1C)C1CCS(=O)(=O)C1 (configuration not stated),-1.91%,–
O=C(Nc1cc(N2CCOCC2)ncn1)NC1(C(F)(F)F)Oc2ccc(Cl)cc2O1 (configuration not stated),-0.0506%,–
O=C(NNS(=O)(=O)c1ccc(F)cc1)c1cnccn1,2.02%,–
Cc1csc(Nc2ccc(Cl)cc2)[n+]1-c1ccc(Cl)cc1,-0.358%,–
COC(c1ccccc1)(c1ccccc1)C(Oc1nc(C)cc(C)n1)C(=O)O (configuration not stated),-0.435%,–
O=C(CCl)Nc1ccc(Sc2ccc(NC(=O)CCl)cc2)cc1,0%,–
CSC1=NCCN1C(=O)c1ccc(S(=O)(=O)N2CCOCC2)cc1,-11.3%,–
Cn1c(SCC(=O)Nc2nccs2)nnc1-c1cccnc1,4.4%,–
CCCCCCCCn1c2c(c(=N)c3c1CCC3)CCCC2,11.8%,–
CCOc1ncccc1C(=O)NNC(=O)c1cccc(S(=O)(=O)Nc2ccccc2OC)c1,-1.34%,–
COc1ccc(CCOC(=O)CNC(=O)c2ccc(Cl)cc2Cl)cc1,-0.806%,–
COC(=O)c1ccc(COc2ccc(/C=C/C(=O)c3ccc(OC)c(CSCC(=O)O)c3)cc2OC)cc1,–,10 µM (active)
Cc1ccc(C)c(CSc2nc(-c3ccco3)nc3c2c(=O)n(C)c(=O)n3C)c1,-0.717%,–
CC(=O)O[C@H]1CC[C@@]2(C)[C@@H](CC[C@@H]3[C@@H]2CC[C@]2(C)[C@@H](C(C)(C)O)C[C@@H]32)C1,-0.0227%,–
CC(C)NC(=O)C(=O)NCCCOC(C)C,0.0005%,–
COc1ccc(OC)c(-c2c(=O)n(OCc3ccccc3Br)c3ccccc3[n+]2[O-])c1,-0.713%,–
Cc1cc(C(F)(F)F)c(C#N)c(SCC(=O)NC2CC2)n1,1.32%,–

SMILES,"activity change, negative = inhibition",Potency
COc1cccc(CNC(=O)COc2cc(O)c3c(c2)OC(C)(C)CC3=O)c1,-0.256%,–
O=C1C=CC(=O)N1c1ccc(N2CCCCC2)cc1,1.37%,–
COc1ccccc1-n1c(C)nc2cc(C(=O)NCc3ccc4c(c3)OCO4)ccc21,-4.97%,–
Cc1cc2c(c(=O)n1Cc1ccccc1)C1O[C@](CCCCN3C(=O)c4ccccc4C3=O)(Cc3ccccc31)O2,-1.2% [at 7.66 µM],–
Cc1ccc(C2(C(F)(F)F)N=C3Sc4cc(C)cc(C)c4N3C(=O)N2)cc1 (configuration not stated),0.557%,–
Cc1ccc(C(=O)Nc2nnc(C3=COCCO3)o2)cc1C,2.21%,–
CN(C)/C=C(/C(=O)c1ccc(Cl)cc1)S(=O)(=O)c1ccccc1,-12.8%,–
O=[N+]([O-])C(=c1ccc2c(c1)N1C3=C(CCCC3)CC3CCCCC31N=2)[N+](=O)[O-] (configuration not stated),0.873%,–
C=CCN(c1ccc(C(N)=O)cc1)S(C)(=O)=O,2.25%,–
C=CCn1cc(Cl)cc(C(=O)Nc2ccccc2)c1=O,3.83%,–
COc1ccc(/C=C/C(=O)c2ccc(NS(=O)(=O)c3ccc(C)cc3)cc2)cc1O,-1.24%,–
O=C(Oc1ccc([N+](=O)[O-])cc1)c1ccc(Cl)c(S(=O)(=O)N2CCCCC2)c1,1.28%,–
COc1ccc(C(=O)C2CCCN(C(=O)c3cc(C)on3)C2)cc1F (configuration not stated),-1.09%,–
CC1CCN(C(=O)c2ccc(S(=O)(=O)Cc3cc(F)ccc3F)c([N+](=O)[O-])c2)CC1,3.21%,–
CC(C)c1ccc(-c2noc(C3CCCN(S(C)(=O)=O)C3)n2)cc1 (configuration not stated),-7.49%,–
Cc1ccc(NC(=O)C2CCC(C(C)(C)C)CC2)cc1S(=O)(=O)N1CCOCC1 (configuration not stated),-1.78%,–
CCCC(C)C(=O)NCc1ccncc1 (configuration not stated),-0.731%,–
CCOc1nc(OCC)nc(-n2cc(-c3ccccc3)nn2)n1,-0.746%,–
Cc1nc2nc(COc3ccccc3)[nH]n2c(=O)c1C,1.56%,–
Cc1ccc(C2=NN(C(=O)CSc3nc(N)cc(N)n3)C(c3ccco3)C2)cc1 (configuration not stated),-0.905%,–
CSc1ccc(NC(=O)N2CC(C)OC(C)C2)cc1 (configuration not stated),1.48%,–
CCC(=O)Nc1c(S(=O)(=O)c2ccccc2)c2nc3ccccc3nc2n1Cc1ccccc1,1.47%,–
Cc1ccc(NC(=O)Cn2cnc3c(OCc4ccccc4)ncnc32)cc1C,0.93%,–
CC(=O)C1=C(C)NC(=O)NC1c1cc(Br)ccc1OCC#N (configuration not stated),2.25%,–
O=C(CN1CCOCC1)N1CCCc2c1c(=O)oc1ccc(OCc3ccccc3)cc21,0.0242%,–

SMILES,"activity change, negative = inhibition",Potency
O=C(COC(=O)c1ccc(F)cc1F)Nc1ncccn1,0.688%,–
Cn1nnnc1NCc1ccc(Cl)c(Cl)c1,3.73%,–
CCC(C)NC(=O)C1CCC(=O)N1Cc1ccc(C)cc1 (configuration not stated),0.93%,–
CCC(C)n1c(-c2cc(OC)c(OC)c(OC)c2)nc2nc3ccccc3nc21 (configuration not stated),3.89%,–
CC(C)C(C)(C#N)NC(=O)CSc1nncn1-c1ccccc1 (configuration not stated),1.82%,–
Cc1cc(C)c(S(=O)(=O)N2CCOCC2)cc1C,1.87%,–
CC(C)CC1NC(=O)c2cc(Cl)ccc2-n2c1nc1ccccc1c2=O (configuration not stated),4.7%,–
COc1ccccc1/C=C/CN1CCC(CO)(Cc2ccccc2)CC1,1.37%,–
Cc1cccc(C)c1NC(=O)C1(C)c2cccc[n+]2CC(=O)N1Cc1cccs1 (configuration not stated),1.33%,–
O=C(CCc1nnc(Cc2ccc3c(c2)OCO3)o1)NCCc1ccccc1Cl,2.78%,–
CN(C)CCCNc1c2c(c(C#N)c3nc4ccccc4n13)CCC2,0.168%,–
COc1ccc(C(=O)/C=C/c2ccc(-c3ccccc3)cc2)cc1CSCC(=O)O,0.227%,–
Cc1ccc(C(=O)N/C(=C/c2ccco2)C(=O)NCCc2c[nH]c3ccccc23)cc1C,4.15%,–
CCCCCN(C(=O)CCC(=O)OCC(=O)NCc1ccc(OC)cc1)c1c(N)n(CCCC)c(=O)[nH]c1=O,0.688%,–
COc1ccc(C(=O)N2CCc3cc(OC)c(OC)cc3C2c2cccc([N+](=O)[O-])c2)cc1 (configuration not stated),-0.741%,–
Cc1cc(C)c(NC(=O)CSc2nc3ccncc3[nH]2)c(C)c1,-1.03%,–
Cc1coc2c(O)cc3c(c12)OC1(N2CCCCC2)C(=O)NCCCC31 (configuration not stated),2.56%,–
COc1ccc(-c2nc3cc(C)ccn3c2NC2CCCCC2)cc1SC1CCCCC1,-1.09%,–
Cc1ccc(N(Cc2cc(=O)[nH]c3ccccc23)C(=O)CCl)cc1,-0.609%,–
C=CC[n+]1c(-c2ccc(C)cc2)csc1NNC(=O)Nc1ccccc1,1.07%,–
Cc1cccc(N2CCN(Cc3nc(C4CC4)no3)CC2)n1,-0.896%,–
C#CCOCCOCCOCCNc1nc(N2CCN(C(=O)CCCCCCCCCCNC(=O)Cn3cc(CCCCCN)nn3)CC2)nc(N2CCN(C(=O)CCCCCCCCCCNC(=O)[C@H](CO)n3cc(CCCSC)nn3)CC2)n1,inactive,–

# Reference: PubChem BioAssay AID463254 (National Center for Advancing Translational Sciences (NCATS), 2010)
